Assay results as given in PubChem BioAssay (NCI).
Where “and” joins values, the source holds several entries; their conditions need not be identical. Equal values may be shown once. The panel holds about 83,000 compounds, 20% with a hit somewhere; the sample as a whole holds those more often.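 In brief: 96-well plates, 48 h treatment, single concentration, percent growth endpoint.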 Calls of active or inactive are those of the source. The calls were made as follows: active = growth percent below 10; inactive = the rest.

The compounds below were run on HOP-62 NSCLC (assay: NCI-60 one-dose screen, 48 h (100 = growth as untreated, 0 = no growth, -100 = all killed)). Details: 10 µM unless noted.
For `CC1=C(C)C(=O)C(NCCN2CCOCC2)=C(Br)C1=O`, the growth was 87.2% (inactive).
`N#Cc1ccc(C(=O)NNC(=O)CSc2nc3sc4c(c3c(=O)n2-c2ccc(Cl)cc2)CCCC4)cc1` was tested, and the growth was 7.62% (active).
In the case of `CCCCCCCOc1ccc(S(=O)(=O)Nc2ccc(C)c(F)c2C(=O)O)cc1`, the growth is reported as 98% (inactive).

The compounds below were run on NCI-H460 lung in the same assay as above. Details: 10 µM unless noted.
For `O=C(CSc1nc2ccccc2c(=O)[nH]1)Nc1ccccc1C(=O)O`, the growth was 118% (inactive).
In the case of `Cn1cc(-c2cc(N)n3nc(-c4c[nH]c5ccccc45)cc3n2)c2ccccc21`, the growth is reported as -66.6% (active).
For `Cc1cccc(/C=C/c2ccc(NC(=S)NCCCCN(C)C)cc2)c1`, the growth was -85.5% (active).
In the case of `Cc1ccc(N=Nc2c(N)nn3c(-c4cc5ccccc5oc4=O)ccnc23)cc1`, the growth is reported as 50% (inactive).
In the case of `O=C(Nc1nc2ccccc2s1)Nc1ccccc1Cl`, the growth is reported as 66.9% (inactive).
In the case of `COc1ccc(NC(=O)CSc2nnc(-c3ccc(-c4nc5ccc(Cl)cc5[nH]4)cc3)o2)cc1`, the growth is reported as -17.2% (active).
For `O=C1Nc2cc(-c3ccc(NS(=O)(=O)c4ccc(C(F)(F)F)cc4)cc3)ccc2/C1=C/c1ccc[nH]1`, the growth was 5.56% (active).
In the case of `COc1ccc(Nc2nnc(-c3c[nH]c4ccccc34)o2)cc1`, the growth is reported as 96.3% (inactive).
With `Cn1cc(-c2cc(N)n3nc(-c4c[nH]c5ccc(F)cc45)cc3n2)c2cccnc21` the growth was -50.6% (active).
`O=C(NN1C(=O)/C(=C/C=C/c2ccc([N+](=O)[O-])o2)SC1=S)c1ccc([N+](=O)[O-])cc1` was tested, and the growth was -48.9% (active).
In the case of `CN1C(=O)/C(=C/c2ccco2)S/C1=N/c1nccs1`, the growth is reported as 103% (inactive).
With `N#C/C(=C/c1ccc([N+](=O)[O-])cc1)c1nnc(NC(=O)c2ccc(-n3c(=O)[nH]c4ccccc4c3=O)cc2)s1` the growth was 79.2% (inactive).
`O=C(CSc1nnc(-c2ccc(-c3nc4ccc(Cl)cc4[nH]3)cc2)o1)Nc1ccccc1` was tested, and the growth was -48.7% (active).
`Cc1cccc(NCC(=O)N2CCN(c3ncnc4c3cnn4-c3ccccc3)CC2)c1` was tested, and the growth was 65% (inactive).
In the case of `O=C(N/N=C/c1ccc(Br)o1)c1[nH]c2ccc(Br)cc2c1-c1ccccc1`, the growth is reported as -63% (active).
`CCCCCCCCc1ccc(C(=O)Nc2ccc(C)c(OP(=O)(O)O)c2)cc1` was tested, and the growth was 110% (inactive).
With `Cn1cc(-c2cc3nc(-c4cn(C)c5ncc(Br)cc45)cc(N)n3n2)c2cc(F)ccc21` the growth was 20.9% (inactive).
With `O=C1Nc2ccccc2/C1=C/C(=O)c1cc2ccccc2oc1=O` the growth was 108% (inactive).
`c1n[nH]cc1-c1nc2ccc3cn[nH]c3c2c2c1CCCC2` was tested, and the growth was 101% (inactive).
In the case of `CN1C(=O)C(O)(CC(=O)c2cc3ccccc3oc2=O)c2ccccc21` (stereo unspecified), the growth is reported as 114% (inactive).
With `O=C(CCl)Nc1ccc(C(=O)/C=C/c2cc3ccccc3nc2Cl)cc1` the growth was -53.6% (active) and 19.5% (inactive).
In the case of `Cc1cc(C2(c3cc(C)c(OCC(O)CNc4c(C)n(C)n(-c5ccccc5)c4=O)cc3C(C)C)OC(=O)c3ccccc32)c(C(C)C)cc1OCC(O)CNc1c(C)n(C)n(-c2ccccc2)c1=O` (stereo unspecified), the growth is reported as 18.2% (inactive).
With `Cn1cc(-c2cc(N)n3nc(-c4c[nH]c5ccccc45)cc3n2)c2cc(Br)ccc21` the growth was -59% (active).
With `CCC(=O)c1c2c(c3ccc4c5ccccc5ccc4n13)C(=O)c1ccccc1C2=O` the growth was 6.66% (active).
In the case of `CS(=O)(=O)Nc1cc(-c2ccc3ncnc(Nc4ccc(OCc5cccnc5)c(Cl)c4)c3c2)cnc1Cl`, the growth is reported as 35.2% (inactive).
`Cn1cc(-c2cc(N)n3nc(-c4c[nH]c5ccccc45)cc3n2)c2cc(Cl)ccc21` was tested, and the growth was -59.5% (active).
In the case of `COc1ccc(N=Nc2c(N)nn3c(N)c(C#N)c(-c4ccc(C)cc4)nc23)cc1`, the growth is reported as 26.6% (inactive).
For `COc1ccc(C(=O)/C=C/c2ccc3c(c2)OCCO3)cc1S(N)(=O)=O`, the growth was 68.3% (inactive).
In the case of `CCCCC[C@@H]1C/C=C(\C)[C@@H](O)C(C)(C)C(=O)[C@@H](C)/C=C(\C)[C@@H]2C[C@H](O)C[C@](O)(CC(=O)O1)O2`, the growth is reported as 49.6% (inactive).
For `CC(C)(C)c1ccc(OCc2nc3ccccc3n2-c2cccc(N)c2)cc1`, the growth was 78.2% (inactive) and 109% (inactive).
In the case of `O=C1/C(=C/c2cnc(-c3ccccc3)s2)SC(=S)N1Cc1ccc2c(c1)OCO2`, the growth is reported as 97.2% (inactive).
`COc1ccc(NC2=C(I)C(=O)C(C)=C(C)C2=O)cc1` was tested, and the growth was 97.9% (inactive).
In the case of `COc1ccc(-c2nnc3c(/C=C/c4ccc(Br)cc4)nc4ccccc4n23)cc1`, the growth is reported as 67.6% (inactive).
